Source: the supplement of paper PMC7411054
Counter-ions that a name gives are not always drawn.

What was measured:
Test in all cases: phenotypically active (imaging signature differs from DMSO and reproducible) at any of 0.3-9 uM (binary (1 = active, 0 = inactive)); higher = active
Details in all cases: treatment time: 24 h
A549-ACTB-RAB5A = tested on: A549-ACTB-RAB5A
Summary of the method: (§1)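 Each of fifteen gene-edited A549, HepG2 and WPMY1 reporter lines, marked with BFP for segmentation and GFP and RFP/FusionRed, was treated in four wells at 0.3, 1, 3 or 9 µM for 24 h prior to live imaging. Normalisation of per-well live-cell features used solvent control wells. Deviation needed ≥3 of 4 wells beyond the 95th percentile of control Euclidean distances, and reproducibility needed a median replicate Pearson correlation above the 95th percentile of non-replicates. Both were required for phenotypic activity.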

A549-CANX-COX4 = tested on: A549-CANX-COX4
Summary of the method: as §1

A549-GM130-SQSTM1 = tested on: A549-GM130-SQSTM1
Summary of the method: as §1

A549-TP53BP1-CLTA = tested on: A549-TP53BP1-CLTA
Summary of the method: as §1

A549-TUBA1B-RELA = tested on: A549-TUBA1B-RELA
Summary of the method: as §1

HepG2-ACTB-RAB5A = tested on: HepG2-ACTB-RAB5A
Summary of the method: as §1

HepG2-CANX-COX4 = tested on: HepG2-CANX-COX4
Summary of the method: as §1

HepG2-GM130-SQSTM1 = tested on: HepG2-GM130-SQSTM1
Summary of the method: as §1

HepG2-TP53BP1-CLTA = tested on: HepG2-TP53BP1-CLTA
Summary of the method: as §1

HepG2-TUBA1B-RELA = tested on: HepG2-TUBA1B-RELA
Summary of the method: as §1

WPMY1-ACTB-RAB5A = tested on: WPMY1-ACTB-RAB5A
Summary of the method: as §1

WPMY1-CANX-COX4 = tested on: WPMY1-CANX-COX4
Summary of the method: as §1

WPMY1-GM130-SQSTM1 = tested on: WPMY1-GM130-SQSTM1
Summary of the method: as §1

WPMY1-TP53BP1-CLTA = tested on: WPMY1-TP53BP1-CLTA
Summary of the method: as §1

WPMY1-TUBA1B-RELA = tested on: WPMY1-TUBA1B-RELA
Summary of the method: as §1

Measured: phenotypically active

C=CCc1ccccc1OC[C@@H](O)CNC(C)C [Alprenolol hydrochloride]
inactive: A549-ACTB-RAB5A 0 | A549-CANX-COX4 0 | A549-GM130-SQSTM1 0 | A549-TP53BP1-CLTA 0 | A549-TUBA1B-RELA 0 | HepG2-ACTB-RAB5A 0 | HepG2-CANX-COX4 0 | HepG2-GM130-SQSTM1 0 | HepG2-TP53BP1-CLTA 0 | HepG2-TUBA1B-RELA 0 | WPMY1-ACTB-RAB5A 0 | WPMY1-CANX-COX4 0 | WPMY1-GM130-SQSTM1 0 | WPMY1-TP53BP1-CLTA 0 | WPMY1-TUBA1B-RELA 0

Cc1ccc(Cl)c(Nc2ccccc2C(=O)O)c1Cl [meclofenamic-acid]
inactive: A549-ACTB-RAB5A 0 | A549-CANX-COX4 0 | A549-GM130-SQSTM1 0 | A549-TP53BP1-CLTA 0 | A549-TUBA1B-RELA 0 | HepG2-ACTB-RAB5A 0 | HepG2-CANX-COX4 0 | HepG2-GM130-SQSTM1 0 | HepG2-TP53BP1-CLTA 0 | HepG2-TUBA1B-RELA 0 | WPMY1-ACTB-RAB5A 0 | WPMY1-CANX-COX4 0 | WPMY1-GM130-SQSTM1 0 | WPMY1-TP53BP1-CLTA 0 | WPMY1-TUBA1B-RELA 0

CSc1ccc(C(=O)c2[nH]c(=O)[nH]c2C)cc1 [Enoximone]
inactive: A549-ACTB-RAB5A 0 | A549-CANX-COX4 0 | A549-GM130-SQSTM1 0 | A549-TP53BP1-CLTA 0 | A549-TUBA1B-RELA 0 | HepG2-ACTB-RAB5A 0 | HepG2-CANX-COX4 0 | HepG2-GM130-SQSTM1 0 | HepG2-TP53BP1-CLTA 0 | HepG2-TUBA1B-RELA 0 | WPMY1-ACTB-RAB5A 0 | WPMY1-CANX-COX4 0 | WPMY1-GM130-SQSTM1 0 | WPMY1-TP53BP1-CLTA 0 | WPMY1-TUBA1B-RELA 0

Cc1cc(C(=O)NNCc2ccccc2)no1 [isocarboxazid]
inactive: A549-ACTB-RAB5A 0 | A549-CANX-COX4 0 | A549-GM130-SQSTM1 0 | A549-TP53BP1-CLTA 0 | A549-TUBA1B-RELA 0 | HepG2-ACTB-RAB5A 0 | HepG2-CANX-COX4 0 | HepG2-GM130-SQSTM1 0 | HepG2-TP53BP1-CLTA 0 | HepG2-TUBA1B-RELA 0 | WPMY1-ACTB-RAB5A 0 | WPMY1-CANX-COX4 0 | WPMY1-GM130-SQSTM1 0 | WPMY1-TP53BP1-CLTA 0 | WPMY1-TUBA1B-RELA 0

O=C(c1cccc(Br)c1)N1CCC(N2CCCC2)CC1 [UNC 926 hydrochloride]
inactive: A549-ACTB-RAB5A 0 | A549-CANX-COX4 0 | A549-GM130-SQSTM1 0 | A549-TP53BP1-CLTA 0 | A549-TUBA1B-RELA 0 | HepG2-ACTB-RAB5A 0 | HepG2-CANX-COX4 0 | HepG2-GM130-SQSTM1 0 | HepG2-TP53BP1-CLTA 0 | HepG2-TUBA1B-RELA 0 | WPMY1-ACTB-RAB5A 0 | WPMY1-CANX-COX4 0 | WPMY1-GM130-SQSTM1 0 | WPMY1-TP53BP1-CLTA 0 | WPMY1-TUBA1B-RELA 0

COc1ccc(-c2noc(CSc3nnc(C)n3-c3ccc(OC)cc3)n2)cc1
inactive: A549-ACTB-RAB5A 0 | A549-CANX-COX4 0 | A549-GM130-SQSTM1 0 | A549-TP53BP1-CLTA 0 | A549-TUBA1B-RELA 0 | HepG2-ACTB-RAB5A 0 | HepG2-CANX-COX4 0 | HepG2-GM130-SQSTM1 0 | HepG2-TP53BP1-CLTA 0 | HepG2-TUBA1B-RELA 0 | WPMY1-ACTB-RAB5A 0 | WPMY1-CANX-COX4 0 | WPMY1-GM130-SQSTM1 0 | WPMY1-TP53BP1-CLTA 0 | WPMY1-TUBA1B-RELA 0

NCCCC(O)(P(=O)(O)O)P(=O)(O)O [alendronate]
inactive: A549-ACTB-RAB5A 0 | A549-CANX-COX4 0 | A549-GM130-SQSTM1 0 | A549-TP53BP1-CLTA 0 | A549-TUBA1B-RELA 0 | HepG2-ACTB-RAB5A 0 | HepG2-CANX-COX4 0 | HepG2-GM130-SQSTM1 0 | HepG2-TP53BP1-CLTA 0 | HepG2-TUBA1B-RELA 0 | WPMY1-ACTB-RAB5A 0 | WPMY1-CANX-COX4 0 | WPMY1-GM130-SQSTM1 0 | WPMY1-TP53BP1-CLTA 0 | WPMY1-TUBA1B-RELA 0

C/C=C1/[C@H]2C=C(C)C[C@]1(N)c1ccc(=O)[nH]c1C2 [Huperzine A]
inactive: A549-ACTB-RAB5A 0 | A549-CANX-COX4 0 | A549-GM130-SQSTM1 0 | A549-TP53BP1-CLTA 0 | A549-TUBA1B-RELA 0 | HepG2-ACTB-RAB5A 0 | HepG2-CANX-COX4 0 | HepG2-GM130-SQSTM1 0 | HepG2-TP53BP1-CLTA 0 | HepG2-TUBA1B-RELA 0 | WPMY1-ACTB-RAB5A 0 | WPMY1-CANX-COX4 0 | WPMY1-GM130-SQSTM1 0 | WPMY1-TP53BP1-CLTA 0 | WPMY1-TUBA1B-RELA 0

COCCc1ccc(OCC(O)CNC(C)C)cc1 (stereo not given) [metoprolol]
inactive: A549-ACTB-RAB5A 0 | A549-CANX-COX4 0 | A549-GM130-SQSTM1 0 | A549-TP53BP1-CLTA 0 | A549-TUBA1B-RELA 0 | HepG2-ACTB-RAB5A 0 | HepG2-CANX-COX4 0 | HepG2-GM130-SQSTM1 0 | HepG2-TP53BP1-CLTA 0 | HepG2-TUBA1B-RELA 0 | WPMY1-ACTB-RAB5A 0 | WPMY1-CANX-COX4 0 | WPMY1-GM130-SQSTM1 0 | WPMY1-TP53BP1-CLTA 0 | WPMY1-TUBA1B-RELA 0

COc1ccc2c(c1)c(CC(=O)O)c(C)n2C(=O)c1ccc(Cl)cc1 [indomethacin]
inactive: A549-ACTB-RAB5A 0 | A549-CANX-COX4 0 | A549-GM130-SQSTM1 0 | A549-TP53BP1-CLTA 0 | A549-TUBA1B-RELA 0 | HepG2-ACTB-RAB5A 0 | HepG2-CANX-COX4 0 | HepG2-GM130-SQSTM1 0 | HepG2-TP53BP1-CLTA 0 | HepG2-TUBA1B-RELA 0 | WPMY1-ACTB-RAB5A 0 | WPMY1-CANX-COX4 0 | WPMY1-GM130-SQSTM1 0 | WPMY1-TP53BP1-CLTA 0 | WPMY1-TUBA1B-RELA 0

O=C(O)c1ccc(O)c2ncccc12
inactive: A549-ACTB-RAB5A 0 | A549-CANX-COX4 0 | A549-GM130-SQSTM1 0 | A549-TP53BP1-CLTA 0 | A549-TUBA1B-RELA 0 | HepG2-ACTB-RAB5A 0 | HepG2-CANX-COX4 0 | HepG2-GM130-SQSTM1 0 | HepG2-TP53BP1-CLTA 0 | HepG2-TUBA1B-RELA 0 | WPMY1-ACTB-RAB5A 0 | WPMY1-CANX-COX4 0 | WPMY1-GM130-SQSTM1 0 | WPMY1-TP53BP1-CLTA 0 | WPMY1-TUBA1B-RELA 0

CCCCC(=O)O[C@H]1CC[C@H]2[C@@H]3CCc4cc(O)ccc4[C@H]3CC[C@]12C [estradiol valerate]
inactive: A549-ACTB-RAB5A 0 | A549-CANX-COX4 0 | A549-GM130-SQSTM1 0 | A549-TP53BP1-CLTA 0 | A549-TUBA1B-RELA 0 | HepG2-ACTB-RAB5A 0 | HepG2-CANX-COX4 0 | HepG2-GM130-SQSTM1 0 | HepG2-TP53BP1-CLTA 0 | HepG2-TUBA1B-RELA 0 | WPMY1-ACTB-RAB5A 0 | WPMY1-CANX-COX4 0 | WPMY1-GM130-SQSTM1 0 | WPMY1-TP53BP1-CLTA 0 | WPMY1-TUBA1B-RELA 0
